Screens (PubChem BioAssay)
Sampled rows, rich in hits. Any-hit rate of the full collection: about 27%.
CYP2C19 inh – human CYP2C19 inhibition. P33261. CYP2C19 Supersomes, luciferin-H EGE luminescence, 30 min. inhibition, % at 5 µM. actives 21% (n = 96,000);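 active means CYP2C19 inhibition above a set limit at 5 µM in the primary screen, cut at about 50% in these data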
CYP2C19 activ – activators of human cytochrome P450 2C19. recombinant CYP2C19, luciferin-H EGE luminescence; hits give high values; 0 = fully inhibited enzyme, 1 = untreated enzyme. activation factor at 5 µM. AID 1025. 96,000 tested, under 10 active;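 active means activation factor of at least 2 at 5 µM in the primary screen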
sEH activator – increases human soluble epoxide hydrolase activity | activation, % at 2 µM | AID 717 | actives 0.04% (n = 91,000) | purified human sEH enzymatic activity, activator screen; in the data active means activation above about 37%
CYP2C9 inh – human CYP2C9 inhibition | P11712 | inhibition, % at 5 µM | AID 777 | actives 20% (n = 96,000) | CYP2C9 Supersomes, luciferin-H conversion, luminescence;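 active means blocking of liver enzyme CYP2C9 beyond about 50% at 5 µM, limit read from the data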
Target sequence (P11712 whole entry, looked up): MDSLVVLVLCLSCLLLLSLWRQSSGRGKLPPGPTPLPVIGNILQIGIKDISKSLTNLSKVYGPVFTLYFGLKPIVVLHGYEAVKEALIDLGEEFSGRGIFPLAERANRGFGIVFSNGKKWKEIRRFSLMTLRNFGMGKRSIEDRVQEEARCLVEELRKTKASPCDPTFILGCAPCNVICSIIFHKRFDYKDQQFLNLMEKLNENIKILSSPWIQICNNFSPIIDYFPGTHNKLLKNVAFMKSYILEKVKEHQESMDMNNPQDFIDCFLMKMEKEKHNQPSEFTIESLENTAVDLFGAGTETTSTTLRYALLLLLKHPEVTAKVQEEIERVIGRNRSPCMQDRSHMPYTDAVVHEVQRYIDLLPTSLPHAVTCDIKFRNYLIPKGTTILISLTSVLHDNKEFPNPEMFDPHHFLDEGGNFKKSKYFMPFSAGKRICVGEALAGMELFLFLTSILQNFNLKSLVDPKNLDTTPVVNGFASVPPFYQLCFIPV
sEH inhibitor – soluble epoxide hydrolase (human) inhibition. actives 0.34% (n = 91,000). inhibition, % at 2 µM. recombinant human sEH enzymatic activity assay. AID 707. P34913; in the data active means inhibition above about 80%
CYP2C9 act – CYP2C9 (human) activation; recombinant CYP2C9, luciferin-H conversion, luminescence; hits give high values; factor 1 = untreated enzyme, 0 = blocked; P11712; actives 1.4% (n = 96,000); AID 1024; activation factor at 5 µM;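 active means activation factor of 2 or more for CYP2C9 at a 5 µM dose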
Of the large screens only hits and unclear results are named; the others gave an inactive call.

CC(C(=O)NC1CCCC1)N(C(=O)c1snc(C(N)=O)c1N)c1ccc2c(c1)OCCO2 (centres undefined)	CYP2C9 inh 50
CCCc1cc(=O)[nH]c(SCC(=O)NC)n1	none (no result: sEH activator, sEH inhibitor)
O=c1oc2cc(OCc3nn[nH]n3)ccc2c2c1CCCC2	CYP2C19 inh 95, CYP2C9 inh 96
CCC(C)[C@@H](C(=O)Nc1ccc(OC)c(OC)c1)N1Cc2ccccc2C1=O (some centres undefined)	none
CC1(C)CC(CCNC(=O)c2ccc(-n3cnnn3)cc2)CC(C)(C)N1	none
Cc1cc(NS(=O)(=O)c2ccc(NC(=O)Nc3ccc4c(c3)OCO4)cc2)no1	none (no result: CYP2C19 inh, CYP2C19 activ, CYP2C9 inh, CYP2C9 act)
O=C1OC(C(=O)Nc2nccs2)Cc2ccccc21 (centres undefined)	none
CC1CCCC(C)N1c1nnc(NC(=O)c2cc(-c3ccc(Br)cc3)on2)s1 (centres undefined)	CYP2C19 inh 52, CYP2C9 inh 74 (no result: sEH activator, sEH inhibitor)
C#CCn1c(S(=O)(=O)Cc2ccc(C)cc2)nc(-c2ccccc2)c1-c1ccccc1	CYP2C19 inh 61, CYP2C9 inh 67
Cc1ccc(/C=C2/CCc3c([nH]c4ccccc34)C2=O)cc1	CYP2C19 inh 63
CCOc1ccc(OCC)c(NC(=O)C2CCCN2S(=O)(=O)c2cccc3cccnc23)c1 (centres undefined)	none (no result: sEH activator, sEH inhibitor)
CN(C)c1oc(-c2ccccc2Cl)nc1C#N	CYP2C19 inh 62, CYP2C9 act 2.8
Cc1ccccc1N(CC(=O)NCCSCc1ccco1)S(C)(=O)=O	CYP2C19 inh 74, CYP2C9 inh 68
COc1ccccc1OCC(=O)N(Cc1nc(-c2ccc(Cl)cc2)no1)C(C)C	CYP2C19 inh 77.6 (no result: sEH activator, sEH inhibitor)
CCCS(=O)(=O)c1c(S(=O)(=O)CCC)c2ccccn2c1C(=O)OC	CYP2C9 inh 51.7
Cc1cccc(NC(=O)CSCc2c(C)noc2C)c1C	CYP2C19 inh 74
COc1ccc(C(=O)/C=C/Nc2ccc([N+](=O)[O-])cc2C)cc1OC	CYP2C19 inh 59.7
CC1(c2ccc3c(c2)OCO3)NC(=O)N(CC(=O)NCCC2=CCCCC2)C1=O (centres undefined)	none (no result: sEH activator, sEH inhibitor)
COC(=O)[C@H](C)NC(=O)Nc1ccc(C)c(C)c1	none
Cc1ccc(S(=O)(=O)Nc2ccc3nc(-c4cccn4C)[nH]c3c2)cc1	CYP2C19 inh 100, CYP2C9 inh 100
c1ccc(-c2nnc3sc(Cc4cccs4)nn23)cc1	none (no result: CYP2C19 inh, CYP2C19 activ, CYP2C9 inh, CYP2C9 act)
CCOC(=O)N1CCN(C(=O)C2CCCN(S(=O)(=O)c3cccnc3)C2)CC1 (centres undefined)	none (no result: sEH activator, sEH inhibitor)
O=C(C1CCC1)N1CCc2cc(S(=O)(=O)Nc3ccc4c(c3)OCO4)ccc21	none (no result: CYP2C19 inh, CYP2C19 activ, CYP2C9 inh, CYP2C9 act)
CC(C(=O)NC1CCCC1)N(Cc1ccco1)C(=O)c1snc(C(=O)NC2CCCC2)c1N (centres undefined)	none
Cc1ccc(CSc2nc3ncccc3[nH]2)cc1	CYP2C19 inh 76, CYP2C9 inh 56
CCOc1ccccc1NS(=O)(=O)c1cccc2nsnc12	CYP2C19 inh 91.2
CCCS(=O)(=O)N1CCCC(c2nc(-c3ccc(OC)cc3)no2)C1 (centres undefined)	CYP2C9 inh 82
CCOC(=O)CN1C(=N)N(c2nc(NC(C)C)nc(NC(C)C)n2)CC1=O	none (no result: CYP2C19 inh, CYP2C19 activ, CYP2C9 inh, CYP2C9 act)
Cc1ccc(O)c(-c2cc(-c3cccc(F)c3)n[nH]2)c1	CYP2C9 inh 68.8
C=C(C)COc1ccc(-c2nc(N)ncc2Oc2ccc(OC)cc2)c(O)c1	none
O=C(CSc1nnc(CN2CCCCCC2=O)n1-c1ccccn1)NCC(F)(F)F	none
CCCc1noc2c1/C(=N\O)CC(CC(C)SCC)C2 (centres undefined)	CYP2C19 inh 72.6, CYP2C9 inh 98.0 (no result: sEH activator, sEH inhibitor)
CCCS(=O)(=O)N1CCCC(C(=O)NCCCN2CCN(c3ccc(F)cc3)CC2)C1 (centres undefined)	CYP2C9 act 2.7
CCOC(=O)N1CCC(N2C(=O)c3cc(C(=O)NC4CCCCC4)ccc3C2O)CC1 (centres undefined)	none (no result: sEH activator, sEH inhibitor)
O=C(CCCn1c(SCC(=O)c2ccc(Cl)cc2)nc2ccccc2c1=O)NCc1ccco1	CYP2C9 inh 54
COCCn1nnnc1C(c1cc(OC)ccc1OC)N1CCc2ccccc2C1 (centres undefined)	CYP2C19 inh 59 (no result: sEH activator, sEH inhibitor)
O=C(CSc1nc2c([nH]c3ccccc32)c(=O)n1-c1cccc(Cl)c1)N1CCOCC1	none (no result: CYP2C19 inh, CYP2C19 activ, CYP2C9 inh, CYP2C9 act)
O=C(c1cc2nc(-c3ccco3)cc(C(F)(F)F)n2n1)N1CCN(c2ccccn2)CC1	none
CC(=O)c1ccc(-c2nc3ccccc3n2C)o1	CYP2C19 inh 61
O=C(Nc1ccc(CN2CCCCC2)cc1)c1ccc2c(c1)OCO2	none
CCOC(=O)c1cc(-c2ccccc2)sc1NC(=S)Nc1cccc(C)n1	none
COc1ccc(C2C3=C(CC(C)(C)CC3=O)Oc3ncn(CCCn4ccnc4)c(=N)c32)cc1 (centres undefined)	CYP2C9 inh 77.7
COc1cccc(-c2nn3c(-c4ccccn4)nnc3s2)c1	CYP2C19 inh 51.9
N=c1n(CCN2CCCCC2)c2ccccc2n1CC(O)c1cccc(Br)c1 (centres undefined)	none
